Molecules are shown by their SMILES. Activity calls are given as the source filed them.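 Rule for the calls, unless noted: active = fluorescence slope higher than the sample average by over 3 SD (cut at about -0.22 in these data, passing the limit was not always enough); inactive = the rest.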

For orientation: inhibition means the change of the read-out against control, counted positive when it falls.

The target in the first assay is Dual specificity protein phosphatase 6 (Homo sapiens) (UniProt Q16828). The experiment in a line: Primary imaging screen for DUSP6 inhibitors that restore phospho-Erk in transfected HeLa cells, chemical complementation (AID 609;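 active = compounds giving at least 50% inhibition in the cell-based MKP-3 phosphatase rescue imaging test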;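 note: phospho-Erk level distribution per well compared with pooled transfected vehicle control wells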). Particulars: HeLa MKP-3 transfected, phospho-Erk imaging KS statistic; at 10 µM; hits give high values; cells stimulated with TPA for 15 min.
Chain of Dual specificity protein phosphatase 6 (Homo sapiens) (Q16828 whole entry, looked up): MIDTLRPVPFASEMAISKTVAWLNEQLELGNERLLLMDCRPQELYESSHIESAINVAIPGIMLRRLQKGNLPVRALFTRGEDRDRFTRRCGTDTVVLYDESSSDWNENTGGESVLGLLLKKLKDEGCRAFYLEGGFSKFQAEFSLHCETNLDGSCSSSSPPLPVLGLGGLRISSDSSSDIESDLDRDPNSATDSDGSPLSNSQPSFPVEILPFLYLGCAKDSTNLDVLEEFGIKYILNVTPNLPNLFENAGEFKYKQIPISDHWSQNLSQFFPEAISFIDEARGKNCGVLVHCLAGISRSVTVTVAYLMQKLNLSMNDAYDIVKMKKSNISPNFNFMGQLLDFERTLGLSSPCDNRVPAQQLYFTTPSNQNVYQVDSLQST
Turning to `N#CC1=C(N)OC2=C(C(=O)CCC2)C1CCc1ccccc1` (stereo not drawn), the inhibition is 2.92% (inactive).

As for `CC(=N\O)/C(CN(C)C)=N/O`, the inhibition was -0.233% (inactive).

In the case of `CCOC(=O)C1/C(=N\O)CC(C)(O)C(C(=O)OCC)C1c1ccc(N(C)C)cc1` (stereo not drawn), the inhibition was 1.9e-07% (inactive).

Consider `CCOc1cc(C2Nc3ccccc3C(=O)N2c2ccccc2OC)ccc1O` (stereo not drawn), for which the inhibition was 9.07% (inactive).

As to `CCOC(=O)C1=C(N)c2ccccc2CC1C(C)C` (stereo not drawn), the inhibition is 4.72% (inactive).

For `CCOc1ccc2nc(SCC(=O)Nc3ncccn3)[nH]c2c1`, the inhibition is 1.98% (inactive).

With `O=C(CCN1C(=O)c2ccccc2C1=O)OCN1C(=O)c2ccccc2C1=O`, the inhibition is 29.7% (inactive).

As for `CCOC(=O)Cc1nnc(Nc2cccc(O)c2)c2ccccc12`, the inhibition is -15.1% (inactive).

`Cc1cc(/C=N\O)c(C)n1-c1ccncc1`: the inhibition was 9.82% (inactive).

On to `Cc1ccc(NC(=O)CSC2=C(C#N)C(c3ccc4c(c3)OCO4)CC(=O)N2)cc1C` (stereo not drawn), for which the inhibition was 6.51% (inactive).

Take `CC1(C2(O)CC(c3ccccc3)ON2)CCCCC1` (stereo not drawn): the inhibition was -6.06% (inactive).

For the compound `COc1ccc(Cn2c(N)c(C#N)c3nc4ccccc4nc32)cc1OC`, the inhibition was 27.8% (inactive).

Consider `Cc1nnc(SCC(=O)N2CCC(C(N)=O)CC2)s1`, for which the inhibition is -3.95% (inactive).

Turning to `C=CCn1c(SCC(=O)c2ccccc2)nnc1-c1ccc2c(c1)OCO2`, the inhibition is -13.3% (inactive).

As to `CC(C)(C)c1ccc(O)c(N)c1`, the inhibition is -3.95% (inactive).

With `CC(=O)Nc1ccc(-c2cc3ccccc3o2)cc1`, the inhibition is -0.233% (inactive).

As for `COC(=O)c1ccccc1NC(=O)CSc1nnc(-c2ccncc2)o1`, the inhibition was 3.42% (inactive).

Regarding `Cc1c(C=NCCOCc2ccccc2)cnn1C`, the inhibition is -1.98% (inactive).

For the compound `CCS(=O)(=O)CCn1c([N+](=O)[O-])cnc1C`, the inhibition is 27.9% (inactive).

For the compound `Cc1ccc(-n2c(N)c(C(N)=O)sc2=S)cc1`, the inhibition is -1.98% (inactive).

As to `CCN(CC)CCOC(=O)C1(c2ccc(OC)c(OC)c2)CCCC1`, the inhibition is -13.3% (inactive).

As to `CCN(CC)C(=O)c1sc2nc(-c3cccs3)cc(-c3cccs3)c2c1N`, the inhibition was 9.61% (inactive).

Turning to `COc1ccc(/C(O)=C2/C(=O)C(=O)N(CCN(C)C)C2c2ccccn2)cc1OC` (stereo not drawn), the inhibition is 2.71% (inactive).

As to `CC1(C(=O)CSc2nc3ccccc3s2)CCC(=O)O1` (stereo not drawn), the inhibition was -4.27% (inactive).

Regarding `O=C(O)CC1Sc2nc3ccccc3n2C1=O` (stereo not drawn), the inhibition was 15.9% (inactive).

For `CC(=O)Nc1ccc(Oc2ccc3nc(C)[nH]c3c2)cc1`, the inhibition was 13.7% (inactive).

With `CC(C)c1nc(NCC2CCCO2)c(C#N)c2c1COC(C)(C)C2` (stereo not drawn), the inhibition is -8.59% (inactive).

`N#Cc1nc(COc2ccc(Br)cc2)oc1N1CCCC1`: the inhibition is 6.04% (inactive).

On to `CCCC1Cc2c(sc3ncnc(N)c23)CO1` (stereo not drawn), for which the inhibition is -1.98% (inactive).

Consider `Cc1nc(Sc2cccn2C)c(C(F)(F)F)c(=O)[nH]1`, for which the inhibition was 1.9e-07% (inactive).

In the case of `COC(=O)c1cc(Br)c(=O)n(-c2nccs2)c1`, the inhibition is 38.2% (inactive).

Consider `Cc1ccc(SCc2[nH]nc3c2C(c2ccc(C)o2)C(C#N)=C(N)O3)cc1` (stereo not drawn), for which the inhibition was 24% (inactive).

As to `COc1cccc(C2C(C(=O)c3cc4ccccc4o3)=C(O)C(=O)N2CCN(C)C)c1OC` (stereo not drawn), the inhibition is 22.7% (inactive).

`Cc1cc(C)n(CC2CC(=O)N(c3ccc(Cl)c(Cl)c3)C2=O)n1` (stereo not drawn): the inhibition is 12.8% (inactive).

On to `CN1CCN(c2nc3c(c(=O)n(C)c(=O)n3C)n2Cc2cccc3ccccc23)CC1`, for which the inhibition is -13.1% (inactive).

For `CC(C)C(=O)N1CCN(c2nc(-c3ccccc3)c3c(c2C#N)CCCC3)CC1`, the inhibition was -7.67% (inactive).

Turning to `CCSc1nc(O)c(C2OC(=O)c3c2ccc(OC)c3OC)c(=O)n1-c1ccccc1` (stereo not drawn), the inhibition was 1.98% (inactive).

With `COc1cccc(NC(=O)CC2SC(=Nc3ccccc3)NC2=O)c1` (stereo not drawn), the inhibition was 9.91% (inactive).

For the compound `Cc1nnc(NCc2n[nH]c(=O)c3ccccc23)c2ccccc12`, the inhibition is 7.21% (inactive).

The target of the next assay is Voltage-gated potassium channel subunit beta-2 (Rattus norvegicus) (UniProt P62483). As to the kind of experiment: inhibitors of rat Kvbeta2 reductase activity – biochemical, NADPH fluorescence, primary screen (AID 622).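 Note: slope of raw intensity against log time taken from 70 to 1610 s.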 As to conditions: recombinant KvBeta, 4-cyanobenzaldehyde reduction, at 10 µM, hits give high values.
Chain of Voltage-gated potassium channel subunit beta-2 (Rattus norvegicus) (P62483 whole entry, looked up): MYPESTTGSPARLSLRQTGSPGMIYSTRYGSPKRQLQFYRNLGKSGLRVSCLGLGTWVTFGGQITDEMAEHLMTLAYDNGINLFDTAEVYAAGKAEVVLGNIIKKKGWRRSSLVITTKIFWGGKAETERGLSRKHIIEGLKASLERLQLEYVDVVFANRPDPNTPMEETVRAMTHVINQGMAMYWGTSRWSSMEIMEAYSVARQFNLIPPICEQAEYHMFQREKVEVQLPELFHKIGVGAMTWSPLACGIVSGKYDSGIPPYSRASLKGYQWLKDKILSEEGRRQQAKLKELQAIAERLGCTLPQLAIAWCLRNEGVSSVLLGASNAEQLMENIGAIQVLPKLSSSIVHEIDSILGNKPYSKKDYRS
`N#CC1=C(N)OC2=C(C(=O)CCC2)C1CCc1ccccc1` (stereo not drawn): the fluorescence slope is -0.527 (inactive).

For `CC(=N\O)/C(CN(C)C)=N/O`, the fluorescence slope is -0.49 (inactive).

Regarding `CCOC(=O)C1/C(=N\O)CC(C)(O)C(C(=O)OCC)C1c1ccc(N(C)C)cc1` (stereo not drawn), the fluorescence slope is -0.427 (inactive).

With `CCOc1cc(C2Nc3ccccc3C(=O)N2c2ccccc2OC)ccc1O` (stereo not drawn), the fluorescence slope is -0.348 (inactive).

With `CCOC(=O)C1=C(N)c2ccccc2CC1C(C)C` (stereo not drawn), the fluorescence slope was -0.46 (inactive).

Take `CCOc1ccc2nc(SCC(=O)Nc3ncccn3)[nH]c2c1`: the fluorescence slope was -0.358 (inactive).

For the compound `O=C(CCN1C(=O)c2ccccc2C1=O)OCN1C(=O)c2ccccc2C1=O`, the fluorescence slope is -0.336 (inactive).

As to `CCOC(=O)Cc1nnc(Nc2cccc(O)c2)c2ccccc12`, the fluorescence slope is -0.457 (inactive).

Take `Cc1cc(/C=N\O)c(C)n1-c1ccncc1`: the fluorescence slope was -0.47 (inactive).

Take `Cc1ccc(NC(=O)CSC2=C(C#N)C(c3ccc4c(c3)OCO4)CC(=O)N2)cc1C` (stereo not drawn): the fluorescence slope was -0.486 (inactive).

Consider `CC1(C2(O)CC(c3ccccc3)ON2)CCCCC1` (stereo not drawn), for which the fluorescence slope is -0.516 (inactive).

Regarding `COc1ccc(Cn2c(N)c(C#N)c3nc4ccccc4nc32)cc1OC`, the fluorescence slope was -0.285 (inactive).

Regarding `Cc1nnc(SCC(=O)N2CCC(C(N)=O)CC2)s1`, the fluorescence slope was -0.418 (inactive).

Regarding `C=CCn1c(SCC(=O)c2ccccc2)nnc1-c1ccc2c(c1)OCO2`, the fluorescence slope is -0.528 (inactive).

As for `CC(C)(C)c1ccc(O)c(N)c1`, the fluorescence slope was -0.526 (inactive).

As to `CC(=O)Nc1ccc(-c2cc3ccccc3o2)cc1`, the fluorescence slope is -0.468 (inactive).

With `COC(=O)c1ccccc1NC(=O)CSc1nnc(-c2ccncc2)o1`, the fluorescence slope is -0.471 (inactive).

`Cc1c(C=NCCOCc2ccccc2)cnn1C`: the fluorescence slope is -0.369 (inactive).

Turning to `CCS(=O)(=O)CCn1c([N+](=O)[O-])cnc1C`, the fluorescence slope was -0.507 (inactive).

On to `Cc1ccc(-n2c(N)c(C(N)=O)sc2=S)cc1`, for which the fluorescence slope is -0.427 (inactive).

As to `CCN(CC)CCOC(=O)C1(c2ccc(OC)c(OC)c2)CCCC1`, the fluorescence slope is -0.513 (inactive).

Turning to `CCN(CC)C(=O)c1sc2nc(-c3cccs3)cc(-c3cccs3)c2c1N`, the fluorescence slope is 1.5e-14 (active).

Consider `COc1ccc(/C(O)=C2/C(=O)C(=O)N(CCN(C)C)C2c2ccccn2)cc1OC` (stereo not drawn), for which the fluorescence slope is -0.47 (inactive).

For the compound `CC1(C(=O)CSc2nc3ccccc3s2)CCC(=O)O1` (stereo not drawn), the fluorescence slope is -0.471 (inactive).

Regarding `O=C(O)CC1Sc2nc3ccccc3n2C1=O` (stereo not drawn), the fluorescence slope was -0.49 (inactive).

As for `CC(=O)Nc1ccc(Oc2ccc3nc(C)[nH]c3c2)cc1`, the fluorescence slope is -0.504 (inactive).

As for `CC(C)c1nc(NCC2CCCO2)c(C#N)c2c1COC(C)(C)C2` (stereo not drawn), the fluorescence slope was -0.461 (inactive).

As to `N#Cc1nc(COc2ccc(Br)cc2)oc1N1CCCC1`, the fluorescence slope is -0.434 (inactive).

In the case of `CCCC1Cc2c(sc3ncnc(N)c23)CO1` (stereo not drawn), the fluorescence slope was -0.411 (inactive).

As to `Cc1nc(Sc2cccn2C)c(C(F)(F)F)c(=O)[nH]1`, the fluorescence slope was -0.447 (inactive).

With `COC(=O)c1cc(Br)c(=O)n(-c2nccs2)c1`, the fluorescence slope is -0.421 (inactive).

With `Cc1ccc(SCc2[nH]nc3c2C(c2ccc(C)o2)C(C#N)=C(N)O3)cc1` (stereo not drawn), the fluorescence slope is -0.515 (inactive).

As to `COc1cccc(C2C(C(=O)c3cc4ccccc4o3)=C(O)C(=O)N2CCN(C)C)c1OC` (stereo not drawn), the fluorescence slope was -0.492 (inactive).

For `Cc1cc(C)n(CC2CC(=O)N(c3ccc(Cl)c(Cl)c3)C2=O)n1` (stereo not drawn), the fluorescence slope is -0.489 (inactive).

Take `CN1CCN(c2nc3c(c(=O)n(C)c(=O)n3C)n2Cc2cccc3ccccc23)CC1`: the fluorescence slope is -0.457 (inactive).

Consider `CC(C)C(=O)N1CCN(c2nc(-c3ccccc3)c3c(c2C#N)CCCC3)CC1`, for which the fluorescence slope was -0.377 (inactive).

As to `CCSc1nc(O)c(C2OC(=O)c3c2ccc(OC)c3OC)c(=O)n1-c1ccccc1` (stereo not drawn), the fluorescence slope is -0.416 (inactive).

Take `COc1cccc(NC(=O)CC2SC(=Nc3ccccc3)NC2=O)c1` (stereo not drawn): the fluorescence slope is -0.37 (inactive).

As for `Cc1nnc(NCc2n[nH]c(=O)c3ccccc23)c2ccccc12`, the fluorescence slope is -0.502 (inactive).

The values are drawn from PubChem BioAssay.
